From PubChem BioAssay (NCATS) come the findings set out here.

In assay [1] the target is Lysosomal acid glucosylceramidase (Homo sapiens) (UniProt P04062). Nature of the assay: Glucocerebrosidase-p2 (AID 348; in the data active = potency below about 10 µM; also: potency is read from the fitted curve at half-maximal effect). To be noted: purified GBA, blue fluorogenic substrate, 40 min. The gist of the method: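 Compounds titrated from 0.6 nM upwards against 0.2 nM enzyme in pH 5.9 citric acid/KH2PO4, taurocholate, tween-20; blue fluorogenic substrate 80 uM, 40 min room temperature, stopped and read Ex 365/Em 440 for AC50.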

Assay [2] in a line: AP1 Signaling Pathway (AID 357). Also: % is scaled to controls: 0 for no effect and ±100 for the full control effect. Conditions: ME-180 AP-1-bla reporter, EGF-induced, beta-lactamase ratio, 5 h; at 7.69 µM (top of the series) unless noted. The gist of the method: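 Cells are seeded overnight, exposed to compound titrations and an EC50 level of EGF for 5 hours at 37 °C, then loaded with CCF4 dye for 2.5 hours. Beta-lactamase activity under the AP-1 element is read as a blue/green ratio.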

Assay [3] in a line: NFAT Signaling Pathway (AID 444).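 Also: carbachol stimulus at about its EC50 of 1 µM final; % is scaled to controls: 0 for no effect and ±100 for the full control effect.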 Conditions: Jurkat NFAT-bla M1, carbachol, beta-lactamase ratio, 5 h; at 7.69 µM (top of the series) unless noted. An outline of the steps:
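Read-out: CCF4 FRET ratio (460 nm/530 nm) after 1 h RT dye loading, used for %activity and AC50 from titration series. Cells: Jurkat NFAT-β-lactamase/M1 line, treated with compound plus 1 uM carbachol for 5 h, 37 °C.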

Assay [4] can be described thus: Stat Signaling Pathway (AID 446).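 Also: ME-180 cervical cancer cells given 40 pM IL-6 alongside compound; SIE-controlled beta-lactamase reporter measured as 460/530 nm FRET emission ratio; % is scaled to controls: 0 for no effect and ±100 for the full control effect.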 Conditions: ME-180 SIE beta-lactamase reporter, IL-6 stimulated, 5 h; at 7.69 µM (top of the series) unless noted. An outline of the steps: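 ME-180 cells carrying a SIE-driven beta-lactamase reporter are stimulated with 40 pM IL-6 for 5 h at 37C in the presence of compound. The 460/530 nm FRET substrate ratio is read after 2.5 h at RT. Data are normalised to 300 pM IL-6 and to 125 nM JAK inhibitor controls.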

The target of assay [5] is Glucocorticoid receptor (Homo sapiens) (UniProt P04150). Nature of the assay: GR-GFP Redistribution (AID 450;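 active = compounds whose dose series gives a full or clear partial fitted curve of increased nuclear translocation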; also: potency is read from the fitted curve at half-maximal effect). To be noted: U2OS GR-GFP nuclear translocation, laser cytometry, 2 h.
The target is the same in assay [6]. Nature of the assay: GR-EFC Redistribution (AID 451; calls by dose curve; also: potency is read from the fitted curve at half-maximal effect). Conditions: CHO-K1 GR-EFC translocation, beta-gal luminescence, 2 h. An outline of the steps: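 Translocation of GR-ED fusion to nuclear EA restores b-gal, read by luminescence after 1 h room-temperature detection. Engineered CHO-K1 biosensor cells, 1,000/well, exposed 2 h at 37 C to titrations up to 46 uM final.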

The target of assay [7] is Mitogen-activated protein kinase 10 (Mus musculus) (UniProt Q61831). Nature of the assay: JNK3 AlphaScreen Assay (AID 530).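 Also: kinase came from lysate of stimulated human HepG2 cells; signal reports phosphorylation of biotinylated GST-cJun 1-79 at Ser73 with 10 µM ATP; % is scaled to controls: 0 for no effect and ±100 for the full control effect.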 Conditions: JNK3 lysate, c-Jun phosphorylation; series mostly up to 57.1 µM. An outline of the steps: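 Compound titrations were preincubated 15 minutes at room temperature with substrate, antibody and pre-activated JNK3-containing HepG2 lysate. Reactions were started with 10 uM ATP and stopped with EDTA-containing bead buffer for AlphaScreen detection.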
A general note: In Alpha technology, singlet oxygen from a donor bead excites a nearby acceptor bead.

Assay [8] deals with 3',5'-cyclic-AMP phosphodiesterase 4B (Homo sapiens) (UniProt Q07343). Put plainly: qHTS Assay for Inhibitors of PDE-IV (AID 607; active = well fitted activation curve with a large enough effect in the main read-out, with a control signal flat, not every such curve was filed as active; also: % of control where 0% means no effect). Conditions: HEK293 ACTOne CNG channel cells, membrane potential fluorescence; series mostly up to 22.9 µM. The gist of the method: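 HEK293 ACTOne cells with CNG channel (1000/well), endogenous PDE4; membrane potential dye, compounds up to 22.9 uM final. Fluorescence Ex 535/Em 590; RO 20-1724 (100 uM final) as reference.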
(In general: In qHTS, concentration-response curves come from the screen itself.)

Assay [9] addresses Cytochrome P450 3A4 (Homo sapiens) (UniProt P08684). Put plainly: qHTS Assay for Inhibitors and Substrates of Cytochrome P450 3A4 (AID 884; active = well fitted curve in the direction sought with a large enough effect; an effect the other way counts as inactive or inconclusive; also: potency is read from the fitted curve at half-maximal effect; nearly all actives have a fitted effect of over 50% in size). To be noted: recombinant CYP3A4, Luciferin-PPXE luminescence; series mostly up to 57.1 µM. An outline of the steps:
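20 nM human CYP3A4 with 25 uM Luciferin-PPXE (at KM) in 200 mM KPO4, preincubated 10 min with compound; NADPH regeneration started a 60 min RT reaction. Luciferin detected by luminescence, normalized to 57 uM ketoconazole as full inhibition.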

Assay [10] shares this target. Put plainly: qHTS Assay for Activators of Cytochrome P450 3A4 (AID 885; active = well fitted curve in the direction sought with a large enough effect; an effect the other way counts as inactive or inconclusive; also: nearly all actives have a fitted effect of over 65% in size). Conditions: recombinant CYP3A4, Luciferin-PPXE luminescence, 60 min; series mostly up to 57.1 µM. The gist of the method:
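Human CYP3A4 (20 nM) with Luciferin-PPXE at 25 uM (its KM) in 200 mM KPO4; 10 min compound preincubation, then NADPH regeneration and 60 min reaction at RT. Luciferin read by luminescence; normalized to 57 uM ketoconazole full inhibition.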

Assay [11] can be described thus: Confirmation and Secondary Assay for Modulators of Hemoglobin Beta Chain Splicing at IVS2 654 locus (AID 910; active = well fitted curve in the direction sought with a large enough effect; an effect the other way counts as inactive or inconclusive;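 also: HeLa cells stably carrying EGFP split by mutant beta-globin IVS2-654 intron; per-well total GFP intensity by laser scanning cytometry after 2-day treatment; % of control where 0% means no effect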). To be noted: HeLa EGFP-654 splicing reporter, GFP fluorescence, 48 h; series mostly up to 38.3 µM. The gist of the method:
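Readout: per-well total peak green fluorescence (488 nm ex, 500–520 nm em) from objects 5–250 µm, reflecting correct splicing of an EGFP-654 reporter. Compounds were applied for 2 days at 37 °C to overnight-plated HeLa EGFP-654 cells; controls were DMSO and 500 nM IVS2-654 PNA.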

Assay [12] is described as follows: Confirmation and Secondary Assay for Modulators of Hemoglobin Beta Chain Splicing at IVS2 705 locus (AID 930; active = well fitted curve in the direction sought with a large enough effect; an effect the other way counts as inactive or inconclusive;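 also: HeLa cells stably expressing the EGFP-705 splicing reporter; % of control where 0% means no effect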). Conditions: HeLa EGFP-705 splicing reporter, GFP fluorescence, 48 h; series mostly up to 38.3 µM. The gist of the method: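 Splice-correction reporter: EGFP cDNA split by beta-globin intron 2 bearing the 705 mutation, stably in HeLa. Compound incubation 2 days, 37C; fluorescent objects 5-250 µm summed per well.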

A short description of assay [13]: qHTS Assay for Lipid Storage Modulators (AID 1519; calls by dose curve). To be noted: Drosophila S3 cells, BODIPY lipid droplet/cell ratio, laser cytometry, cells loaded with oleic acid; for activity change, negative = inhibition: at 57.5 µM (top of the series). The gist of the method:
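Cells seeded at 5,000 per well were treated with compounds over a concentration series and loaded with oleic acid (400 uM, as added). Lipid droplet fluorescence (488 nm excitation, 500-530 nm channel) was read by laser-scanning cytometry and normalized to 20 uM Triacsin C.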

Assay [14] is described as follows: Primary qHTS for small molecule stabilizers of the endoplasmic reticulum resident proteome: Secreted ER Calcium Modulated Protein (SERCaMP) assay (AID 1508630; active = well fitted curve in the direction sought with a large enough effect; an effect the other way counts as inactive or inconclusive; also: % is scaled to controls: 0 for no effect and ±100 for the full control effect). To be noted: SH-SY5Y GLuc-SERCaMP (Gaussia luciferase released on ER calcium loss) secretion, thapsigargin, luminescence; series mostly up to 38.4 µM. The gist of the method:
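GLuc-SERCaMP-expressing SH-SY5Y cells, pretreated 16 h with compound, are challenged with thapsigargin to empty ER calcium stores; after 4 h, coelenterazine is added directly to the medium and luminescence is imaged.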

In assay [15] the target is Ubiquitin carboxyl-terminal hydrolase 1 (Homo sapiens) (UniProt O94782). Put plainly: Inhibitors of USP1/UAF1: Pilot qHTS (AID 504865; active = well fitted curve in the direction sought with a large enough effect; an effect the other way counts as inactive or inconclusive;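 also: rhodamine fluorescence freed from ubiquitin-rhodamine substrate followed over time; top concentration of the series differs between compounds; % is scaled to controls: 0 for no effect and ±100 for the full control effect; nearly all actives have a fitted effect of over 35% in size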). To be noted: purified USP1/UAF1, Ub-rhodamine cleavage fluorescence; series mostly up to 54.9 µM. The gist of the method: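 USP1/UAF1 complex (1nM) preincubated with compound 15 min at room temperature, then Ub-Rho substrate (150nM final) added. Fluorescence read kinetically at 480/540 nm, 6 reads every 60 seconds. Buffer: 50mM HEPES pH 7.8, 0.5mM EDTA, 0.1 mg/ml BSA, 1mM TCEP, 0.01% Tween-20.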

The mark [16] stands for this setting: measured here: cell count channel max response.
The mark [17] stands for this setting: measured here: lipid channel max response.

Molecules are shown by their SMILES. Results filed as inconclusive are left out. The source made the active and inactive calls. Unless noted, calls follow the shape of the dose curve; as a rule, active = well fitted curve in either direction with a large enough effect (not every such curve was filed as active); inconclusive = small, poorly fitted or top-dose-only effect, or another doubt; inactive = flat fitted curve, though single readings scatter.

Glucocorticoid receptor (Homo sapiens), sequence (P04150 whole entry, looked up, the tested form may be a part): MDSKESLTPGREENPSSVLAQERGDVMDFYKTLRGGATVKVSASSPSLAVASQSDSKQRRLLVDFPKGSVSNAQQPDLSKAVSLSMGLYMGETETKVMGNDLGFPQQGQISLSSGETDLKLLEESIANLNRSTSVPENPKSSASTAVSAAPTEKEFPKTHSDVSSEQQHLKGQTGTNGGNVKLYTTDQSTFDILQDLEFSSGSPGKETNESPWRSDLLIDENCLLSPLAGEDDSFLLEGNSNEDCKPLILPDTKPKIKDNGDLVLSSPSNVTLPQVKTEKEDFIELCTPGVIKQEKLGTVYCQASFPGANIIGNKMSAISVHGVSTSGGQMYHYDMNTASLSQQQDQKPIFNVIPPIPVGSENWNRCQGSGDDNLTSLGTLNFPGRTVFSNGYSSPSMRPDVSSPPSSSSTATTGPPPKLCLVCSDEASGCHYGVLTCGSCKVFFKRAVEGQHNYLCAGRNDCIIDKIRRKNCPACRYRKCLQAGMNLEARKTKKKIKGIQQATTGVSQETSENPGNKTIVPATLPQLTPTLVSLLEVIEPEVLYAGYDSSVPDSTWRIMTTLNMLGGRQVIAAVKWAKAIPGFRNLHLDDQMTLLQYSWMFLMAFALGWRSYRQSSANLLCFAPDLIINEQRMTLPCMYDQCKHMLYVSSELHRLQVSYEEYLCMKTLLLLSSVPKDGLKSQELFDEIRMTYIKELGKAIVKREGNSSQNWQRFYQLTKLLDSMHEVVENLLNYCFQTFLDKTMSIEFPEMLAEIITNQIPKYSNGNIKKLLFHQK
Lysosomal acid glucosylceramidase (Homo sapiens), sequence (P04062 whole entry, looked up): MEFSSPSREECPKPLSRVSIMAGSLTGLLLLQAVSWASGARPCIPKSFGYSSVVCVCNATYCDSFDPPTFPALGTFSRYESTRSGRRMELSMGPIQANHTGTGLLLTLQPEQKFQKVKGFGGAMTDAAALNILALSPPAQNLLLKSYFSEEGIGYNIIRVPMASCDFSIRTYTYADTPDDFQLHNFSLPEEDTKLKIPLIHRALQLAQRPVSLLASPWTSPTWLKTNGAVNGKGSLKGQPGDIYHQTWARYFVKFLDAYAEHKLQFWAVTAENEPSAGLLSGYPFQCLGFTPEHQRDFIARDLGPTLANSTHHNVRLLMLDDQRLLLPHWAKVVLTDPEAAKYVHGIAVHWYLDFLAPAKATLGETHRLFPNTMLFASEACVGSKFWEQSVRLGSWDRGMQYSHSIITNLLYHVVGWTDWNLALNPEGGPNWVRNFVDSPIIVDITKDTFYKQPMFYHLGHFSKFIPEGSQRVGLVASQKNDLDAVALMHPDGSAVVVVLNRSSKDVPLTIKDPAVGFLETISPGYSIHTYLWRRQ
3',5'-cyclic-AMP phosphodiesterase 4B (Homo sapiens), sequence (Q07343 whole entry, looked up): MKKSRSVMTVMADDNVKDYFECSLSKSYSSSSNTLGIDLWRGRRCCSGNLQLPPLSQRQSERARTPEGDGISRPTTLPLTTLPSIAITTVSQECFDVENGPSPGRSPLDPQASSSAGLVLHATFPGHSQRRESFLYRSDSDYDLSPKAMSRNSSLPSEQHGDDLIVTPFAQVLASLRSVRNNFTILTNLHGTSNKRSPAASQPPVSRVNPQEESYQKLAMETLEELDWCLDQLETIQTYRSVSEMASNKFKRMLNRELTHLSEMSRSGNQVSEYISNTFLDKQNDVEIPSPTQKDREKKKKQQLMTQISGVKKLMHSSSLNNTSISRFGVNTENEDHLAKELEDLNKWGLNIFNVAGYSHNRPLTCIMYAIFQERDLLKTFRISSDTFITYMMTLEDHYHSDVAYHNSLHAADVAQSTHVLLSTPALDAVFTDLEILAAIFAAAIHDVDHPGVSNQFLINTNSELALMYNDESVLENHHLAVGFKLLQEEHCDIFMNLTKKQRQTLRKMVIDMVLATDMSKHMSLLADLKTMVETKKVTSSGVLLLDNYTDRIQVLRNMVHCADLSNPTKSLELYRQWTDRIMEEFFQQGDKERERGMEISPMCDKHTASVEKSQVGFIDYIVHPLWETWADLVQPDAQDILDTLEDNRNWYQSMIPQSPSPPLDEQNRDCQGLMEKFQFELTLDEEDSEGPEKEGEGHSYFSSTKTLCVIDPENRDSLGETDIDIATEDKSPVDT
Cytochrome P450 3A4 (Homo sapiens), sequence (P08684 whole entry, looked up): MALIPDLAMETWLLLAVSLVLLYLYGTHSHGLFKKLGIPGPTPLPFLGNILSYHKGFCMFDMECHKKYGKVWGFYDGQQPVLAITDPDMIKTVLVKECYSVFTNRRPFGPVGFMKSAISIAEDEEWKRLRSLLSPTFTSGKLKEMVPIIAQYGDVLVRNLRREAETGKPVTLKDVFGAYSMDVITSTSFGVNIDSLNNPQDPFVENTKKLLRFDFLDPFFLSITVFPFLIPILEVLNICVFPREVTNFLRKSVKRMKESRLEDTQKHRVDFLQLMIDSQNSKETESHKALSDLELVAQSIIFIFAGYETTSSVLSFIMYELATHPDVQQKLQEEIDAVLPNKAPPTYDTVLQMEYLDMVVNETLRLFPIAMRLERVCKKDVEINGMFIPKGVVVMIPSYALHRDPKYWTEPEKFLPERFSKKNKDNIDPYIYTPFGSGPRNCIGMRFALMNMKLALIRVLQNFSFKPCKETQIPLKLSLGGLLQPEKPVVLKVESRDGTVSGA
Ubiquitin carboxyl-terminal hydrolase 1 (Homo sapiens), sequence (O94782 whole entry, looked up): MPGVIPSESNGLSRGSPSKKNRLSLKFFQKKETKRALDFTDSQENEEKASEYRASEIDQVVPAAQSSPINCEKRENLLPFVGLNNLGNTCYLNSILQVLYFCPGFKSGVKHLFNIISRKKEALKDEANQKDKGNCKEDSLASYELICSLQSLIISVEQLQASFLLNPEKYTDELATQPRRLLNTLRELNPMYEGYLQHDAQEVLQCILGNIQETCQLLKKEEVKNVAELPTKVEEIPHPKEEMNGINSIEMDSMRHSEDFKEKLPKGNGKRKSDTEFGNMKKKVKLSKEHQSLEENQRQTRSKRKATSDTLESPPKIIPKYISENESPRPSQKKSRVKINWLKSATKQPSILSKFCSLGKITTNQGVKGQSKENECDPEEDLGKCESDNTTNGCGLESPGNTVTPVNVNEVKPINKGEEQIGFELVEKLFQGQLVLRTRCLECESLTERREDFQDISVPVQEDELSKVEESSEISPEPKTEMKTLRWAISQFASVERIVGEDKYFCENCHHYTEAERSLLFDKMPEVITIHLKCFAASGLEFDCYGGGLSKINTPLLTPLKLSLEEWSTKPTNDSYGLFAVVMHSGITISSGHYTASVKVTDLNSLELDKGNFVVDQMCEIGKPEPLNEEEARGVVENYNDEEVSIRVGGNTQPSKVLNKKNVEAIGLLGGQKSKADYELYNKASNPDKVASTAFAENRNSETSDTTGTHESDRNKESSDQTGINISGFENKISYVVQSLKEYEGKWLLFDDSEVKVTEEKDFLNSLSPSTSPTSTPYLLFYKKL

In the case of `Cc1cccc(CNc2cc(-c3ccoc3)ncn2)c1`, the Potency in assay [1] was > 11.4 µM (inactive); in [5], > 46 µM (inactive); in assay [6] it was > 46 µM (inactive); in [9], 7.94 µM (active). Besides, the figures for the activity change, negative = inhibition in assay [2], in [3] and in assay [13] were -15.6% (inactive), 12% (inactive) and 5.52% (inactive), respectively. Also, in assay [4], the activity, negative = inhibition is -3.91% (inactive). The Potency result in assay [7], in assay [8], in [10] and in assay [11] was “inactive” throughout. Further, the molecule was called inactive in [12] and in assay [14]. In addition, the figures for the max response in assay [13] (setting [16]) and in assay [13] (setting [17]) were -1.87% and 6.63%, respectively.
Regarding `Cc1ccccc1-c1cc(-n2ccnc2)ncn1`, the Potency in assay [1] was > 11.4 µM (inactive); in assay [5], > 46 µM (inactive); in assay [6] it was > 46 µM (inactive). Further, the activity change, negative = inhibition in assay [2] was -7.76% (inactive); in assay [3] it was -6.87% (inactive); in [13] it was 9.66% (inactive). Moreover, in assay [4], the activity, negative = inhibition was 15.7% (inactive). The Potency result in assay [7], in [8], in assay [11] and in [15] was “inactive” throughout. For the same molecule, the call in [12] and in [14] was inactive. In addition, the max response in assay [13] (setting [16]) was determined as 7.52%; in assay [13] (setting [17]), 17.5%.
`O=C(c1cnccn1)N1CCC[C@@]2(CCN(Cc3ccccc3)C2)C1`: the Potency in assay [1] is > 11.4 µM (inactive); in assay [6] it was > 46 µM (inactive). The activity change, negative = inhibition was 5.08% (inactive) in [2], 6.26% (inactive) in assay [3] and 1.97% (inactive) in assay [13]. Also, the activity, negative = inhibition in assay [4] is 1.17% (inactive). Further, the Potency result in assay [7] and in assay [8] was “inactive” throughout. The max response in assay [13] (setting [16]) came out at 8.78%; in assay [13] (setting [17]), 13.2%. In [14], the outcome was inactive.
On to `O=C(c1cccc(F)c1)N1CCC[C@@]2(CCN(c3ncccn3)C2)C1`, for which the Potency is > 11.4 µM (inactive) in assay [1] and > 46 µM (inactive) in assay [6]. In addition, the activity change, negative = inhibition was -17.6% (inactive) in assay [2], 10.1% (inactive) in assay [3] and 3.33% (inactive) in assay [13]. In addition, the activity, negative = inhibition in assay [4] is 1.15% (inactive). The Potency result in assay [7] and in [8] was “inactive” throughout. Further, the max response in assay [13] (setting [16]) came out at 7.74%; in assay [13] (setting [17]), 15.7%. Also, the result in assay [14] was inactive.
As to `COCC(=O)N1CCC2(CC1)CCN(c1ccccc1)CC2`, the Potency in assay [1] was > 11.4 µM (inactive); in [6], > 46 µM (inactive). In addition, the activity change, negative = inhibition is -2.33% (inactive) in [2], 15.9% (inactive) in assay [3] and -1.96% (inactive) in assay [13]. For the same molecule, in assay [4], the activity, negative = inhibition was -2.7% (inactive). Besides, the Potency entry in [7] and in [8] was “inactive” in each case. The max response was 4.08% in [13] (setting [16]) and 3.97% in [13] (setting [17]). In addition, in [14], the outcome was inactive.
`O=C(c1csnn1)N1CCC[C@@]2(CCN(Cc3cc(C(F)(F)F)cc(C(F)(F)F)c3)C2)C1`: the Potency in assay [1] is > 11.4 µM (inactive); in assay [6] it was > 46 µM (inactive). Further, the activity change, negative = inhibition in assay [2] is -0.847% (inactive); in [3], 2.05% (inactive); in assay [13] it was 5.01% (inactive). In addition, the activity, negative = inhibition in assay [4] is -8.74% (inactive). For the same molecule, the Potency entry in [7] and in assay [8] was “inactive” each time. For the same molecule, the max response in assay [13] (setting [16]) amounted to 20.3%; in [13] (setting [17]), 22.1%. The outcome in [14] was inactive.
`COc1ccc(-n2c(=O)cnc3cnc(Nc4ccccc4)nc32)cc1`: the values for the Potency in assay [1], in assay [5] and in assay [6] were > 11.4 µM (inactive), > 9.22 µM (inactive) and > 46 µM (inactive), respectively. The activity change, negative = inhibition was -13.4% (inactive) in assay [2], 5.4% (inactive) in [3] and 7.14% (inactive) in assay [13]. Also, in assay [4], the activity, negative = inhibition was -1.48% (inactive). Besides, the Potency result in [7] is “inactive”. For the same molecule, the max response came to 8.28% in assay [13] (setting [16]) and 18.1% in assay [13] (setting [17]). Further, the result in assay [14] was inactive.
